Laboratory results from the supplement of paper PMC3842684.

Experiments:
[1] = tested on: P. falciparum NF54-pfs16-GFP early (I-III) stage gametocytes; assay: relative % inhibition of viable gametocyte number; higher = more gametocytocidal; settings: stage: early (I-III) gametocyte, incubation 72 h
Outline: (§1)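 Relative inhibition was normalised to in-plate vehicle and positive-control wells, with viable gametocytes defined on confocal images as elongated GFP objects whose MitoTracker Red signal exceeded a cut-off. NF54 pfs16-GFP gametocytes, magnet-isolated at early (I/IIa, day 2) or late (day 8) stage, were plated at 10% parasitaemia, 0.1% haematocrit with compound at 5 or 0.5 µM. Plates were incubated 72 h at 37°C, 5% CO2, 5% O2, then stained overnight.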

[2] = tested on: P. falciparum NF54-pfs16-GFP late (IV-V) stage gametocytes; assay: as above; settings: stage: late (IV-V) gametocyte, incubation 72 h
Outline: as §1

| Structure (SMILES) | relative % inhibition ([1]; 0.5 µM) | relative % inhibition ([1]; 5 µM) | relative % inhibition ([2]; 0.5 µM) | relative % inhibition ([2]; 5 µM) |
| --- | --- | --- | --- | --- |
| CCCCC(O)(c1ccc(Cl)cc1)C(CN1CCOCC1)c1ccc(Cl)cc1 (stereo not drawn) | 10.8% | 92.5% | -3.8% | 40.8% |
| COc1ccc2nc(C)cc(Nc3cccc(O)c3)c2c1 | 2.97% | 3.08% | -18.7% | -9.92% |
| CCCOCc1cc(CN2CCN(c3cccc(Cl)c3)CC2)c(O)c2ncccc12 | 14% | 91.3% | -7.95% | 102% |
| COc1ccc(-c2nc(N3CCN(C(=O)C4CCCCC4)CC3)c3c4c(sc3n2)CCCC4)cc1 | -24.1% | 55.7% | 92.2% | 86.8% |
| Cc1ccc(NC(=O)Nc2cccc(Cl)c2)cc1F | 11% | 28.9% | -16% | 21.8% |
| CCN(CC)CCNc1ccnc2cc(Cl)ccc12 | -1.61% | 100% | 18.2% | 14.7% |
| COc1ccc(NC(=O)C2c3ccccc3C(=O)N(CC(C)C)C2c2cccs2)cc1Cl (stereo not drawn) | 42.8% | 90.9% | 54.9% | 66% |
| CCOc1ccc(CN2CCN(CC(O)COc3ccc(OCC(O)CN4CCN(Cc5ccc(OCC)cc5)CC4)cc3)CC2)cc1 (stereo not drawn) | 6.71% | 74.7% | -16.8% | 8.51% |
| CCN(CC)CCCNc1nc(-c2ccc(Cl)cc2)nc2ccccc12 | 11.6% | 96.5% | 13.1% | 23.5% |
| OC(CNCC1CCCO1)Cn1c2ccc(Cl)cc2c2cc(Cl)ccc21 (stereo not drawn) | 16.5% | 31.6% | 45.5% | 75.6% |
| COc1ccccc1N=C1C(=O)c2ccccc2C(O)=C1N1CCCCC1 | 21.8% | 44.6% | -11.2% | 10.5% |
| CCOc1ccc(CCNC(=O)c2cccs2)cc1OCC | -1.74% | 30.1% | -6.65% | 16.1% |
| COc1cc(SC)ccc1C(=O)N1CCCC(C)C1 (stereo not drawn) | -24.7% | -6.96% | 5.64% | 6.01% |
| C[n+]1c2ccccc2nc2ccc(NCCO)cc21 | 6.83% | 0.402% | 13.2% | 4.26% |
| O=C(O)C1Cc2c([nH]c3ccccc23)C(c2ccc(Cl)cc2Cl)N1 (stereo not drawn) | -10.4% | -20.9% | 6.2% | 1.16% |
| O=C(CCl)NCCOc1ccc(Cl)cc1Cl | 24% | 9.39% | 8.06% | 5.3% |
| CCOC(=O)C1=C(C)N=c2sc(=Cc3ccccc3O)c(=O)n2C1c1ccc(OC)c2ccccc12 (stereo not drawn) | -2.21% | 86.4% | 65.8% | 61.1% |
